A selection: hits, their analogues and other compounds. The true share with any hit is near 4%.
GDH-TPI counter – GDH-TPI coupling enzyme inhibitors, primary screen, artefact control for M. tuberculosis FBA inhibitor project, biochemical, absorbance, full deck. GDH-TPI coupled enzyme counterscreen, NADH absorbance. inhibition, % at 4.8 µM. 360,000 tested, 1.2% active. AID 588335, 2011; in the data active means inhibition above about 30%;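 further: 0% = DMSO wells and 100% = wells lacking the enzyme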
RecA intein inh – Mtb RecA intein splicing inhibitors, primary screen, biochemical, fluorescence, HTS; inhibition, % (concentration not given with the values); cell-free RecA intein splicing; AID 2221, 2009; 290,000 tested, 0.75% active; in the data active means inhibition above about 30%; inconclusive means no clear call, values can overlap the other calls;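 further: 0% = vehicle wells and 100% = reference inhibitor control wells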
Mtb UGM inh – M. tuberculosis UGM enzyme inhibitors, primary screen, biochemical, fluorescence polarization, single point; UDP-galactopyranose mutase (Mycobacterium tuberculosis (strain ATCC 25618 / H37Rv)), …; purified UGM, fluorescence polarization probe displacement; inhibition, % at 10 µM; 320,000 tested, 0.06% active; in the data active means inhibition above about 10%, passing the limit was not always enough; inconclusive means no clear call, values can overlap the other calls
Mtb bLac sens – beta-lactam sensitization of Mtb H37Rv, H37Rv. 330,000 tested, 0.27% active. AID 434955, 2010. M. tuberculosis H37Rv growth with meropenem, percent inhibition. inhibition, % at 25 µM; call rule not given here;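 further: growth measured after seven days incubation then overnight dye step; 0% = bacteria only wells and 100% = bacteria with antibiotic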
Mtb FBA inh – Mtb FBA enzyme inhibitors, primary screen, biochemical, fluorescence, strain H37Rv. Fructose-bisphosphate aldolase (Mycobacterium tuberculosis (strain ATCC 25618 / H37Rv)), …. purified M. tuberculosis FBA, fluorescence read-out. inhibition, % at 1 µM. 360,000 tested, 2.3% active. AID 588726, 2011; in the data active means inhibition above about 27%;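 further: 0% = vehicle and 100% = reference inhibitor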
Target sequence (P9WQA3 whole entry, looked up): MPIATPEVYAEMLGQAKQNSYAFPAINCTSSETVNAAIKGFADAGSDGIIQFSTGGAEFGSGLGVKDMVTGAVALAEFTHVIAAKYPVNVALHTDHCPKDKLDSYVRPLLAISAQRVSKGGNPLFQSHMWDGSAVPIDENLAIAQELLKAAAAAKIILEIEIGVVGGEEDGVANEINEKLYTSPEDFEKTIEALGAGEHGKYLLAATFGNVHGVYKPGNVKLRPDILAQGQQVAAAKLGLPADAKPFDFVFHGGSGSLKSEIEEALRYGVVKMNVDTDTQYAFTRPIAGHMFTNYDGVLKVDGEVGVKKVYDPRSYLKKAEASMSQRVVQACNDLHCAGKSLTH
Rv3671c protease – Rv3671c serine protease inhibitors, primary screen, biochemical, fluorescence polarization, M. tuberculosis H37Rv; 320,000 tested, 0.048% active; inhibition, % at 5.96 µM; P9WHR9; AID 2606, 2010; in the data active means inhibition above about 38%;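 further: extracellular domain of Rv3671c used as enzyme; 0% = enzyme with DMSO and 100% = no enzyme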
Starred values were filed as active, the others as inactive.

For COc1ccc(Cl)cc1N1C(=NC(=O)C2CCCCC2)SC2CS(=O)(=O)CC21 (stereo not drawn) the results were GDH-TPI counter -3, RecA intein inh 0, Mtb UGM inh 1, Mtb bLac sens 4, Mtb FBA inh -1 and Rv3671c protease 1.
Screening O=C(/C=C/c1ccco1)NC(=S)Nc1ccccn1 returned GDH-TPI counter 40*, RecA intein inh 2, Mtb UGM inh -3, Mtb bLac sens inconclusive, Mtb FBA inh 1 and Rv3671c protease -2.
Screening COc1cc(/C=C(\C#N)C(=O)c2ccc(O)c(O)c2)cc(I)c1O returned GDH-TPI counter 55*, Mtb UGM inh -5, Mtb bLac sens 10, Mtb FBA inh -6 and Rv3671c protease -47.
`Cc1c(C(=O)OCC(=O)Nc2ccc(C(=O)N(C)C)cc2)oc2ccccc12` gave GDH-TPI counter -1, RecA intein inh -2, Mtb UGM inh -4, Mtb bLac sens -6, Mtb FBA inh 2 and Rv3671c protease -7.
`COc1cc(C)ccc1S(=O)(=O)NC(=O)C1(C)CCN1C(=O)COc1ccc(Cl)cc1` (stereo not drawn) gave GDH-TPI counter 12 and Mtb FBA inh 2.
For N#C/C(=C\c1cccs1)C(=O)Nc1nccs1 the results were GDH-TPI counter 13, RecA intein inh -4, Mtb UGM inh 0, Mtb bLac sens -7, Mtb FBA inh 2 and Rv3671c protease -5.
`CC[n+]1c(/C=C/N(C)c2ccccc2)oc2ccccc21` gave GDH-TPI counter 68*, RecA intein inh -5, Mtb UGM inh -3, Mtb bLac sens -3, Mtb FBA inh -1 and Rv3671c protease -1.
COc1cc(/C=N/NC(=O)c2cccc(C(=O)N/N=C/c3ccc(O)c(OC)c3)n2)ccc1O was read as GDH-TPI counter 44*, RecA intein inh -4, Mtb UGM inh 4, Mtb bLac sens 6 and Mtb FBA inh 2.
Screening Cc1cccc(OCC(=O)Nc2ccc3c(C)cc(=O)oc3c2)c1 returned GDH-TPI counter 15, RecA intein inh 0, Mtb UGM inh -1, Mtb bLac sens -12, Mtb FBA inh 15 and Rv3671c protease 10.
Screening Cc1ccc(/C=N/Nc2nncc(-c3ccccc3)n2)o1 returned GDH-TPI counter 44*, RecA intein inh -5, Mtb UGM inh 4, Mtb bLac sens -7, Mtb FBA inh -3 and Rv3671c protease 5.
For COc1ccc(NC(=O)c2cc(C3CCCCN3S(=O)(=O)c3cccs3)on2)c(C)c1 (stereo not drawn) the results were GDH-TPI counter 4 and Mtb FBA inh -3.
For CC(=O)Nc1ccc(-c2ccnc3c2CC(C(=O)NCC2CCOCC2)O3)cc1 (stereo not drawn) the results were GDH-TPI counter 1 and Mtb FBA inh 7.
`O=C(NN=Cc1ccc(O)c(O)c1)c1ccccc1` gave Mtb FBA inh 7.
`Cc1[nH]ccc2c1[nH]c1cc(=O)ccc12` gave GDH-TPI counter 7, RecA intein inh -44, Mtb UGM inh -1, Mtb bLac sens 1, Mtb FBA inh 167* and Rv3671c protease -6.
Screening CCOc1ccc(N(Cc2ccc(C(=O)O)cc2)S(=O)(=O)c2ccc(C)cc2)cc1 returned GDH-TPI counter -8, RecA intein inh -1, Mtb UGM inh -1, Mtb bLac sens 7, Mtb FBA inh 5 and Rv3671c protease -3.
`Cn1c2nc(=O)n(-c3ccccc3)c(=O)c-2nc2c1CCCC2` gave GDH-TPI counter 19 and Mtb FBA inh 184*.
Screening CCN(CC)c1ccc(/C=N/NC(=O)CNC(=O)C2COc3ccccc3O2)c(O)c1 (stereo not drawn) returned GDH-TPI counter 33*, RecA intein inh -2, Mtb UGM inh 5, Mtb bLac sens -8, Mtb FBA inh 5 and Rv3671c protease 7.
Screening O=C(/C=C/Nc1ccccc1C(=O)O)c1cccs1 returned GDH-TPI counter 5, RecA intein inh 3, Mtb UGM inh -3, Mtb bLac sens -3, Mtb FBA inh 4 and Rv3671c protease -1.
For CC(C)c1ccc(NC(=S)N2CCCC2)cc1 the results were GDH-TPI counter 0, RecA intein inh -1, Mtb UGM inh -2, Mtb bLac sens -3, Mtb FBA inh 10 and Rv3671c protease -2.
`CCOC(=O)c1cn2nc(Oc3ccc(NC(C)=O)cc3)ccc2n1` gave GDH-TPI counter -8, RecA intein inh -1, Mtb UGM inh -2, Mtb bLac sens -3, Mtb FBA inh -5 and Rv3671c protease 1.
Screening O=C(N/N=C/c1c[nH]c2ccc(Br)cc12)c1ccn(Cc2ccc(Cl)cc2Cl)n1 returned GDH-TPI counter 15, RecA intein inh 15, Mtb UGM inh 0, Mtb bLac sens 30, Mtb FBA inh 3 and Rv3671c protease -21.
CC(NC(=O)/C(C#N)=C/c1ccc(OCC(=O)O)cc1)c1ccccc1 (stereo not drawn) was read as GDH-TPI counter 37*, Mtb UGM inh 4, Mtb bLac sens -3, Mtb FBA inh -2 and Rv3671c protease 1.
For O=C(CCl)Nc1ccccc1C(=O)Nc1ccc2c(c1)OCO2 the results were GDH-TPI counter 8, RecA intein inh 38*, Mtb UGM inh -1, Mtb bLac sens 99, Mtb FBA inh -1 and Rv3671c protease -5.
Screening Nc1ccc2[nH]ncc2c1 returned GDH-TPI counter 2, RecA intein inh 61*, Mtb UGM inh -4, Mtb bLac sens 2, Mtb FBA inh 26 and Rv3671c protease 3.
For Nc1ccc(Cl)cc1C(=O)OCC(=O)NC1CCS(=O)(=O)C1 (stereo not drawn) the results were GDH-TPI counter 17, RecA intein inh -1, Mtb UGM inh -2, Mtb bLac sens 2, Mtb FBA inh 90* and Rv3671c protease -5.
For CC(C)(C)c1nnc(N/N=C/c2ccccc2O)n(N)c1=O the results were GDH-TPI counter 36*, RecA intein inh -7, Mtb UGM inh 3, Mtb bLac sens 7, Mtb FBA inh 0 and Rv3671c protease -4.
Screening COc1ccc(CN(C)C(=O)C2CSC3(C)CCC(=O)N23)cc1OC (stereo not drawn) returned GDH-TPI counter -2, Mtb UGM inh 0, Mtb bLac sens -3, Mtb FBA inh 1 and Rv3671c protease 1.

Bioassay records deposited in PubChem by several laboratories.
